Results on 39 compounds are retold here after PubChem BioAssay (EPA / NIEHS).

Each structure is given as a SMILES string. Several values for one entry are separate records, joined by “and”; a condition that tells them apart may be missing. Equal entries are not always repeated. Some compounds were tested as several samples or in several runs, with calls that do not always agree. Activity calls are given as the source filed them. Rule for the calls: active = hit-call score of the fitted dose curve at least 0.9, where 1 is the maximum; inactive = score below 0.9.

One may read the AC50 as the concentration giving half of the maximal activity seen.

Read-out in this test: Vascular endothelial growth factor receptor 2 (Homo sapiens) (UniProt P35968)
As to the kind of experiment: BSK_4H_VEGFRII: BioMAP Diversity Plus: 4H Assay for Vascular endothelial growth factor receptor 2 (VEGFR2) Biomarker Activity (AID 2283031). To be noted: primary human endothelial cells (HUVEC); actives raise or lower the signal. The protocol: BSK_4H is a cell-based, multiplexed-readout assay that uses umbilical vein endothelium, a human vascular primary cell, with measurements taken at 24 hours after chemical dosing in a 96-well plate.BSK_4H_VEGFRII is an assay component measured in the BSK_4H assay. It measures VEGFRII antibody related to regulation of gene expression using ELISA technology.Data from the assay component BSK_4H_VEGFRII was analyzed into 1 assay endpoint. This assay endpoint, BSK_4H_VEGFRII, was analyzed with bidirectional fitting relative to DMSO as the negative control and baseline of activity. Using a type of binding reporter, gain or loss-of-signal activity can be used to understand changes in the signaling as they relate to the gene KDR. Furthermore, this assay endpoint can be referred to as a primary readout, because this assay has produced multiple assay endpoints where this one serves a signaling function. To generalize the intended target to other relatable targets, this assay endpoint is annotated to the kinase intended target family, where the subfamily is receptor tyrosine kinase.
The levels of cell surface (or secreted, indicated by the prefix "s") biomarker endpoints were measured by ELISA. Overt cytotoxicity to cells in confluent adherent cultures (all systems other than the BT system) was assessed by measuring total protein levels using sulforhodamine B (SRB) staining in parallel cultures at the time of biomarker measurements, indicated as SRB endpoints. For proliferation assays for adherent cell types, individual cell types are cultured at sub-confluence and relative cell numbers quantified by SRB staining at time points optimized for each system (48 h: 3C and CASM3C systems; 72 h: BT and HDF3CGF systems; 96 h: SAg system). SRB was performed by staining cells with 0.1% SRB after fixation with 10% TCA and reading wells at 560 nm.Viability and proliferation of PBMC (T cells) was quantified by Alamar Blue reduction for the SAg and BT systems. For PBMC viability (referred to as PBMC Cytotoxicity within the assay endpoint names), cells were plated (75,000/well in a 96-well plate) and then chemical samples added for 1 h before addition of activators, SEB and TSST-1 (20 ng/mL final concentration each). Cells were incubated for 90 h. Then, Alamar Blue (20 uL/well) (Invitrogen, Cat DAL1100) was added for 6 h, and the plates were read with a fluorescence microplate reader at 546/580 nm (excitation/emission). For PBMC proliferation, cells were plated and activated as above but incubated for only 16 h prior to addition of Alamar Blue. Plates were read after 6 h.
On to `O=C(F)C1(F)C(F)(F)C(F)(F)C(F)(F)C(F)(F)C1(F)F`, for which the result was inactive.
In the case of `Nc1cc([N+](=O)[O-])cc(Cl)c1O`, the outcome was inactive.
Still for that read-out and setting: the entry for `NS(=O)(=O)C(F)(F)C(F)(F)C(F)(F)C(F)(F)C(F)(F)C(F)(F)F` is “inactive”; for `CCOC(=O)CC(=O)C(F)(F)C(F)(F)F` it is “inactive”.
As to `O=C1C=CC(=O)N1c1ccc(Cc2ccc(N3C(=O)C=CC3=O)cc2)cc1`, the AC50 is 10.6 µM (active).
Take `O=C(Cl)C(F)(F)C(F)(F)C(F)(F)C(F)(F)C(F)(F)C(F)(F)F`: the outcome was inactive.
As to `NCC(F)(F)C(F)(F)C(F)(F)C(F)(F)C(F)(F)C(F)(F)F`, the result was inactive.
Still for that read-out and setting: the entry for `C=CC(=O)OCC(F)(F)C(F)(F)C(F)(F)C(F)(F)C(F)(F)C(F)(F)C(F)(F)C(F)F` is “inactive”.
As to `CCN(CC)c1ccc(N=Nc2ccccc2)cc1`, the concentration at half-maximal activity (AC50) is 20 µM (active).
In the case of `O=C(O)CCC(F)(F)C(F)(F)C(F)(F)C(F)(F)C(F)(F)C(F)(F)C(F)(F)F`, the outcome was inactive.
The same measure, in the same setting: under `CO[Si](C)(CCC(F)(F)C(F)(F)C(F)(F)C(F)(F)C(F)(F)C(F)(F)F)OC` stands “inactive”; under `O=C(O)C(F)(F)C(F)(F)C(F)(F)C(=O)O`, “inactive”.
Still for that read-out and setting: under `O=C(O)C(F)(F)OC(F)(F)C(F)(F)OC(F)(F)C(F)(F)OC(F)(F)F` stands “inactive”.
The same measure, in the same setting: under `O=C=NCc1cccc(CN=C=O)c1` stands “inactive”.
As for `FC(F)(F)C(F)(F)C(F)(F)CC1CO1` (stereo not given), the outcome was inactive.
Same read-out and setting: the entry for `O=C(O)CCC(F)(F)C(F)(F)C(F)(F)F` is “inactive”; for `O=S(=O)(Cl)C(F)(F)C(F)(F)C(F)(F)C(F)(F)C(F)(F)C(F)(F)C(F)(F)C(F)(F)F` it is “inactive”; for `CCN=C1C=CC(=C(c2ccc(N(CC)CC)cc2)c2ccc(N(CC)CC)cc2)c2ccccc21` it is “inactive”.
On to `Cc1ccc(S(=O)(=O)C(I)I)cc1`, for which the concentration at half-maximal activity (AC50) was 1.87 µM (active).
For `CNS(=O)(=O)C(F)(F)C(F)(F)C(F)(F)C(F)(F)C(F)(F)C(F)(F)C(F)(F)C(F)(F)F`, the result was inactive.
On the same count and under the same terms, under `C=C(C)C(=O)OCC(F)(F)C(F)(F)C(F)(F)C(F)F` stands “inactive”.
Same read-out and setting: under `Cc1ccc(O)c(-n2nc3ccccc3n2)c1` stands “inactive”; under `O=S(=O)(O)CCC(F)(F)C(F)(F)C(F)(F)C(F)(F)C(F)(F)C(F)(F)C(F)(F)C(F)(F)F`, “inactive”.
On the same count and under the same terms, the entry for `Cc1cnccn1` is “inactive”; for `NC(=O)C(F)(F)C(F)(F)C(F)(F)C(F)(F)C(F)(F)C(F)(F)C(F)(F)F` it is “inactive”; for `C=CC(=O)OCCC(F)(F)C(F)(F)C(F)(F)C(F)(F)F` it is “inactive”.
For `O=C(O)C(F)(F)C(F)(F)C(F)(F)OC(F)(C(F)(F)F)C(F)(F)F`, the result was inactive.
On the same count and under the same terms, the entry for `NC(=O)C(F)(F)C(F)(F)C(F)(F)F` is “inactive”; for `OCC(O)CC(F)(F)C(F)(F)C(F)(F)C(F)(F)C(F)(F)C(F)(F)C(F)(F)C(F)(F)F` (stereo not given) it is “inactive”; for `O=C(O)C(F)(F)C(F)(F)C(F)(F)C(F)(F)C(F)(F)C(F)(F)C(F)F` it is “inactive”.
Same read-out and setting: under `O=S(=O)(O)CCC(F)(F)C(F)(F)C(F)(F)C(F)(F)F` stands “inactive”.
In the case of `C=CC(=O)OCC(F)(F)C(F)(F)C(F)(F)COC(=O)C=C`, the AC50 is 53.8 µM (active) and the result was inactive.
Take `CCN(CCO)S(=O)(=O)C(F)(F)C(F)(F)C(F)(F)C(F)(F)C(F)(F)C(F)(F)C(F)(F)C(F)(F)F`: the result was inactive.
Consider `OCC(F)(F)C(F)(F)C(F)(F)C(F)(F)C(F)(F)C(F)(F)CO`, for which the outcome was inactive.
For `C[Si](Cl)(Cl)CCC(F)(F)C(F)(F)C(F)(F)C(F)(F)C(F)(F)C(F)(F)F`, the result was inactive.
The same measure, in the same setting: under `NC(=O)C(F)(F)C(F)(F)C(F)(F)C(F)F` stands “inactive”.
As for `OCCCC(F)(F)C(F)(F)C(F)(F)C(F)(F)C(F)(F)C(F)(F)C(F)(F)C(F)(F)F`, the half-maximal activity concentration (AC50) was 53.5 µM (active) and 36.8 µM (active).
For the compound `FC(F)(F)C(F)(F)C(F)(F)C(F)(F)C(F)(F)C(F)(F)CC[Si](Cl)(Cl)Cl`, the result was inactive.
The same measure, in the same setting: under `O=C(O)C(F)(F)C(F)(F)C(F)(F)OC(F)(F)F` stands “inactive”.
